Among the data in ChEMBL document CHEMBL1961873, “Compounds: GSK PKIS; Assays: Nanosyn kinase panel” (2012) are inhibition values, retold here.

As usually defined, the inhibition is the drop in the measured response relative to a control, in per cent.

Assay [1] has as its target High affinity nerve growth factor receptor (Homo sapiens) (UniProt P04629). The note with it: at 1 µM.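 Note: each value is the mean percent inhibition of TRKA.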
Assay [2] concerns the target BDNF/NT-3 growth factors receptor (Homo sapiens) (UniProt Q16620). The following applies: at 0.1 µM.
The target is the same in assay [3]. The note with it: at 1 µM.
Assay [4] concerns the target NT-3 growth factor receptor (Homo sapiens) (UniProt Q16288). The note with it: at 0.1 µM.
Assay [5] shares this target. The note with it: at 1 µM.
For assay [6], the target named is T1, Tyrosine-protein kinase TXK (Homo sapiens) (UniProt P42681).
T1 sequence (whole entry): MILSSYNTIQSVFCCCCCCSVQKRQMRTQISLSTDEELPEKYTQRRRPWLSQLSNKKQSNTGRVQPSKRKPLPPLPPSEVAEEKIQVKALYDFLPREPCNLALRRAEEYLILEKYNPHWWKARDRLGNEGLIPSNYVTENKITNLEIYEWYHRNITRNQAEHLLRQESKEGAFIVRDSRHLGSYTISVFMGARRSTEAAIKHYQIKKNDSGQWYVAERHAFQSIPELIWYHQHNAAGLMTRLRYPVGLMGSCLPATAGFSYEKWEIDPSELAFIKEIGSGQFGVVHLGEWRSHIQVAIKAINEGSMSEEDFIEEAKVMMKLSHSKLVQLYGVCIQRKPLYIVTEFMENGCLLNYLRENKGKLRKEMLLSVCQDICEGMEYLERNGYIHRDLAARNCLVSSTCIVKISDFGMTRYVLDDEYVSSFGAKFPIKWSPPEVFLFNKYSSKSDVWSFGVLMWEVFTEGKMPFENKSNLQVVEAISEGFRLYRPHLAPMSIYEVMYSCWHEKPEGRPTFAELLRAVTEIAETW
The following applies: at 0.1 µM.

In assay [7] the target is T1, Tyrosine-protein kinase TXK (Homo sapiens). The note with it: at 1 µM.
Assay [8] addresses Non-receptor tyrosine-protein kinase TYK2 (Homo sapiens) (UniProt P29597). The note with it: at 0.1 µM.
In assay [9] the target is T2, Dual specificity protein kinase TTK (Homo sapiens) (UniProt P33981).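 Note: reported figures are mean TTK inhibition at 1 µM.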
T2 sequence (whole entry): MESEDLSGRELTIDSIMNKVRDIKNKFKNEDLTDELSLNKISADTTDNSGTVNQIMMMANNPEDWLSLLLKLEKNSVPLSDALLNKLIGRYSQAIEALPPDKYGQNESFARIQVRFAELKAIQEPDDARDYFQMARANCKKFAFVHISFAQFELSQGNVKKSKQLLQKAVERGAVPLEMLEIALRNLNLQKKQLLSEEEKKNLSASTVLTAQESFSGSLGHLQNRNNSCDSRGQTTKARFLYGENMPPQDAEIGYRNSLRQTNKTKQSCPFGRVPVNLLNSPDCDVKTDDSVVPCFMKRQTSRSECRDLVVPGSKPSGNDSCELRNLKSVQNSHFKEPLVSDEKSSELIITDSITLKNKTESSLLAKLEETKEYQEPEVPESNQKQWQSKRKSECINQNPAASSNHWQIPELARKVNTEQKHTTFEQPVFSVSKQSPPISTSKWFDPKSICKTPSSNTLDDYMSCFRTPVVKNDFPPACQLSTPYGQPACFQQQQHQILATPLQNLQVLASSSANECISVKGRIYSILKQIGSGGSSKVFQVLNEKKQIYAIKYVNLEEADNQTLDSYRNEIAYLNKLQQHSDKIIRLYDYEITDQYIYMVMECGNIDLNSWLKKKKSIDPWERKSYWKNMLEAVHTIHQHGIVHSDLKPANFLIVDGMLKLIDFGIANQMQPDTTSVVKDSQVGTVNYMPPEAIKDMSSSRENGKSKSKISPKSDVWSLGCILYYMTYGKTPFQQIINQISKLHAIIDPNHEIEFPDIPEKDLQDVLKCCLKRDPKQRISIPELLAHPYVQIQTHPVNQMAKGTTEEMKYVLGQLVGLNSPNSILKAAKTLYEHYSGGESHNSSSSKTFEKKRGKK
The following applies: at 1 µM.

Assay [10] addresses T3, Aurora kinase A (Homo sapiens) (UniProt O14965).
T3 sequence (whole entry): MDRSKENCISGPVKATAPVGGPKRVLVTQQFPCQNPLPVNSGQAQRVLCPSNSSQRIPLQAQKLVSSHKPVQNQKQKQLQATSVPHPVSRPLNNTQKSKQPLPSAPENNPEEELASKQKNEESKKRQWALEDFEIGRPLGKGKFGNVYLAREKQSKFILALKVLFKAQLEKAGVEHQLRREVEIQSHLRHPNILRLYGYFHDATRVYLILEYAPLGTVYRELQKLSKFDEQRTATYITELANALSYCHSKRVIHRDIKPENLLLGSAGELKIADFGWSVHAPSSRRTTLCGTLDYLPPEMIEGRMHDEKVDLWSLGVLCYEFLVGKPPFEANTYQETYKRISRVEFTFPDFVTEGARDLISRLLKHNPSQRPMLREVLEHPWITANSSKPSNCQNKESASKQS
The note with it: at 0.1 µM.

Assay [11] deals with T3, Aurora kinase A (Homo sapiens). The following applies: at 1 µM.
Assay [12] concerns the target Aurora kinase B (Homo sapiens) (UniProt Q96GD4). The following applies: at 0.1 µM.
The target is the same in assay [13]. The note with it: at 1 µM.
In assay [14] the target is T4, Aurora kinase C (Homo sapiens) (UniProt Q9UQB9).
T4 sequence (whole entry): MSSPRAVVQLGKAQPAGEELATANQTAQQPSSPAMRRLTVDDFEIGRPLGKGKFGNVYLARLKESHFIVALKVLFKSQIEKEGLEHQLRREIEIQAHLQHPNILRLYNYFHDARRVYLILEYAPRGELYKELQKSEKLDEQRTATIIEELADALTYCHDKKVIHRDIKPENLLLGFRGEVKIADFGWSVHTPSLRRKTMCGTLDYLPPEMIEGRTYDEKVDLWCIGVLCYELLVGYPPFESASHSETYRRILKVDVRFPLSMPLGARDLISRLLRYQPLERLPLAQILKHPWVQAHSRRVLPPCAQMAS
The following applies: at 0.1 µM.

In assay [15] the target is T4, Aurora kinase C (Homo sapiens). The note with it: at 1 µM.
The target of assay [16] is Serine/threonine-protein kinase 10 (Homo sapiens) (UniProt O94804). The note with it: at 0.1 µM.
Chain of Serine/threonine-protein kinase 10 (Homo sapiens) (O94804 whole entry, looked up): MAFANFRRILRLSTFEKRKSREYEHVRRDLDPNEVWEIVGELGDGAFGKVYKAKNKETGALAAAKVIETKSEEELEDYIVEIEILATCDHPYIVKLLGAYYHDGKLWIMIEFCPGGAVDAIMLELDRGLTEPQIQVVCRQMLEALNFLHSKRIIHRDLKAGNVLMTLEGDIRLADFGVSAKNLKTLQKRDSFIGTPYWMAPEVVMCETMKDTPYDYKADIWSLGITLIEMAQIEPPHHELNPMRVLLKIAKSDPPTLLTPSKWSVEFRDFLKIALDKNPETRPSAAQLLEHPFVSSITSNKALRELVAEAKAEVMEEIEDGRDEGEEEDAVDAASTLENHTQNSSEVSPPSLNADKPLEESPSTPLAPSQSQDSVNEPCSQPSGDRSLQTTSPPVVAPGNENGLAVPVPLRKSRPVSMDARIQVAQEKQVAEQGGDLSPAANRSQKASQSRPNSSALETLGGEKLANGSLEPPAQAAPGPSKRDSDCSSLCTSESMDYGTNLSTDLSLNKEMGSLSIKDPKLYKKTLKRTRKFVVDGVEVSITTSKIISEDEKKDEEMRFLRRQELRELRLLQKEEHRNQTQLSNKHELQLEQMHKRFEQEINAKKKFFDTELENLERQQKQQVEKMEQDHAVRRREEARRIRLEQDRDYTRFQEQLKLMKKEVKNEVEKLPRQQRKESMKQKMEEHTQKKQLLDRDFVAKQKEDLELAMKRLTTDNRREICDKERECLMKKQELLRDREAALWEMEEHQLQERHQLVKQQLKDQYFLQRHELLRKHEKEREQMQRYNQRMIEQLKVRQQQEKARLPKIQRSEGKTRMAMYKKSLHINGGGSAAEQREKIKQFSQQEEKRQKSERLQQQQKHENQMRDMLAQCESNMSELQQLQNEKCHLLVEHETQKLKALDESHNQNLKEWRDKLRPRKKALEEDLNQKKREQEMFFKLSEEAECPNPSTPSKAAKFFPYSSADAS
Assay [17] has the same target. The note with it: at 1 µM.
Assay [18] has as its target T5, Mitogen-activated protein kinase kinase kinase kinase 2 (Homo sapiens) (UniProt Q12851).
T5 sequence (whole entry): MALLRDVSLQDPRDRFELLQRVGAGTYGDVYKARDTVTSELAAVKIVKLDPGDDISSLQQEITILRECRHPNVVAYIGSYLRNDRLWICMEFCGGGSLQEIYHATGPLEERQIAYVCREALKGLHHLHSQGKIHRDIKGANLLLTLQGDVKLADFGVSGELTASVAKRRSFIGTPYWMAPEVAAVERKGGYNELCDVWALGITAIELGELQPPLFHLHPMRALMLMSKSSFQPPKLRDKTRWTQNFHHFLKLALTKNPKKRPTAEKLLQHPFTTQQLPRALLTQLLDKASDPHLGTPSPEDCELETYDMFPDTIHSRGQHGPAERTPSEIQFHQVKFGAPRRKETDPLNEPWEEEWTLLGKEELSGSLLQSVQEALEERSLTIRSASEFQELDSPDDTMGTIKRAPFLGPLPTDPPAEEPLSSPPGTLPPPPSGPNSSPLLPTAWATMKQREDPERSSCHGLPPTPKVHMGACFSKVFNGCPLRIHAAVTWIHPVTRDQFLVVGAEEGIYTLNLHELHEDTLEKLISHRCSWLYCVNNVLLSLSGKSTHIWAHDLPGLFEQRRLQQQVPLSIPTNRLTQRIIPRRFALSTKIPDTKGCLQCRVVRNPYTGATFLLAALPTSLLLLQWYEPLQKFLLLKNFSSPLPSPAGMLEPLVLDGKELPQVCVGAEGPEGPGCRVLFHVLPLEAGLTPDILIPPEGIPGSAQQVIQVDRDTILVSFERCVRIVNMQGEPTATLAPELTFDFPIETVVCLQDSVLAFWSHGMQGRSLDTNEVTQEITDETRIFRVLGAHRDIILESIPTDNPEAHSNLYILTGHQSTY
The following applies: at 0.1 µM.

Assay [19] addresses T5, Mitogen-activated protein kinase kinase kinase kinase 2 (Homo sapiens). The following applies: at 1 µM.
The target of assay [20] is Mitogen-activated protein kinase kinase kinase kinase 4 (Homo sapiens) (UniProt O95819). The following applies: at 0.1 µM.
Chain of Mitogen-activated protein kinase kinase kinase kinase 4 (Homo sapiens) (O95819 2-1239 limits assumed): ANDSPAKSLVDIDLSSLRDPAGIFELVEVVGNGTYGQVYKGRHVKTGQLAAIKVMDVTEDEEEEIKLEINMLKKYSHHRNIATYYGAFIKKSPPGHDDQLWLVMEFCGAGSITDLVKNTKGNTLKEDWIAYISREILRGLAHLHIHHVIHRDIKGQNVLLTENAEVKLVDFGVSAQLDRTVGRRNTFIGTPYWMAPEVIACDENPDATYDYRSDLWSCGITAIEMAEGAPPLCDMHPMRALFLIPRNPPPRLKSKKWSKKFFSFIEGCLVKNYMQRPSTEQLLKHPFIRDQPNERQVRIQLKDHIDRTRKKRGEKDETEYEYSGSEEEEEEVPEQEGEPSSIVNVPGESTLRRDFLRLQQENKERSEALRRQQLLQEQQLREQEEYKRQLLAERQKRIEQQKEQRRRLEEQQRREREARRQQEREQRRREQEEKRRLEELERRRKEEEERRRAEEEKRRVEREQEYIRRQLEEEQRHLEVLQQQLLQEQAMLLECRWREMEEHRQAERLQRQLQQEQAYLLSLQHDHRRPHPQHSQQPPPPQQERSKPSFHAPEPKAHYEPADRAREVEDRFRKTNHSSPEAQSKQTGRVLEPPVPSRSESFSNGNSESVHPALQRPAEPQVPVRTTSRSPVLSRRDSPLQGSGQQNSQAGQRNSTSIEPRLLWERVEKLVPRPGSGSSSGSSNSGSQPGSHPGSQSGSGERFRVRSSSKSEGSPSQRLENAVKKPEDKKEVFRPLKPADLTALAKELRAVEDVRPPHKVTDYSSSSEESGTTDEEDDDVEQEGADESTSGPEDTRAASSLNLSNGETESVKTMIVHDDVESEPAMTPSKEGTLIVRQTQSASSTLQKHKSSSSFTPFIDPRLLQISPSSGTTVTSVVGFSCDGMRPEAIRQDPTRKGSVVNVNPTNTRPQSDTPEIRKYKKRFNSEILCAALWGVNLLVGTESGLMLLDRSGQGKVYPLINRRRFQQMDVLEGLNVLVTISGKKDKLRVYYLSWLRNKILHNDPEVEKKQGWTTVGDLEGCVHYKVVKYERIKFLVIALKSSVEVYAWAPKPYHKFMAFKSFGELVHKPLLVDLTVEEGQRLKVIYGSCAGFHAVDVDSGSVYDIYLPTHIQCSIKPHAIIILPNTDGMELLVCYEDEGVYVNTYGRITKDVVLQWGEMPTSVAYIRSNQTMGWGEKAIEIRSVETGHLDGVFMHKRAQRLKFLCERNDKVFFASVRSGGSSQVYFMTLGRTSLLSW

Chain of High affinity nerve growth factor receptor (Homo sapiens) (P04629 33-796 limits assumed): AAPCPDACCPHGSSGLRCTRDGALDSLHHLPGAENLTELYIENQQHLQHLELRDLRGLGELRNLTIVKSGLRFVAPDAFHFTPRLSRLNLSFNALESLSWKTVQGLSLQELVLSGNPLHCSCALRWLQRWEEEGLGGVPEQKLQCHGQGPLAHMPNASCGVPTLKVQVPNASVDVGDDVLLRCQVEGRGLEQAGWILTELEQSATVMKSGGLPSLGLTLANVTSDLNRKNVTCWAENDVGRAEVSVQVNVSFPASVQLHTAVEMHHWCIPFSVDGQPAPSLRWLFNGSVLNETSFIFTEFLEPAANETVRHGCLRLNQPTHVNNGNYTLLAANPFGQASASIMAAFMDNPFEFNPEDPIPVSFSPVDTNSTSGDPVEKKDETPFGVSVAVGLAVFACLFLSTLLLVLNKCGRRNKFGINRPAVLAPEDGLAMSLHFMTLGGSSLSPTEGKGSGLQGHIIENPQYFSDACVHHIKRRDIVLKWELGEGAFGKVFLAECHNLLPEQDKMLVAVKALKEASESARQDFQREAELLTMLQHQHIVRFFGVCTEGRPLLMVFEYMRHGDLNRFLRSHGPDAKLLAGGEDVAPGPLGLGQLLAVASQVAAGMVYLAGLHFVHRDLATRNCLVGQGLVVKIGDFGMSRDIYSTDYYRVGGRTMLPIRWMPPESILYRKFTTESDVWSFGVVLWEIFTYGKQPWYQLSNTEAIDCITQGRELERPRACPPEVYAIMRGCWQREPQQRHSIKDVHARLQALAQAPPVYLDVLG
Chain of BDNF/NT-3 growth factors receptor (Homo sapiens) (Q16620 32-822 limits assumed): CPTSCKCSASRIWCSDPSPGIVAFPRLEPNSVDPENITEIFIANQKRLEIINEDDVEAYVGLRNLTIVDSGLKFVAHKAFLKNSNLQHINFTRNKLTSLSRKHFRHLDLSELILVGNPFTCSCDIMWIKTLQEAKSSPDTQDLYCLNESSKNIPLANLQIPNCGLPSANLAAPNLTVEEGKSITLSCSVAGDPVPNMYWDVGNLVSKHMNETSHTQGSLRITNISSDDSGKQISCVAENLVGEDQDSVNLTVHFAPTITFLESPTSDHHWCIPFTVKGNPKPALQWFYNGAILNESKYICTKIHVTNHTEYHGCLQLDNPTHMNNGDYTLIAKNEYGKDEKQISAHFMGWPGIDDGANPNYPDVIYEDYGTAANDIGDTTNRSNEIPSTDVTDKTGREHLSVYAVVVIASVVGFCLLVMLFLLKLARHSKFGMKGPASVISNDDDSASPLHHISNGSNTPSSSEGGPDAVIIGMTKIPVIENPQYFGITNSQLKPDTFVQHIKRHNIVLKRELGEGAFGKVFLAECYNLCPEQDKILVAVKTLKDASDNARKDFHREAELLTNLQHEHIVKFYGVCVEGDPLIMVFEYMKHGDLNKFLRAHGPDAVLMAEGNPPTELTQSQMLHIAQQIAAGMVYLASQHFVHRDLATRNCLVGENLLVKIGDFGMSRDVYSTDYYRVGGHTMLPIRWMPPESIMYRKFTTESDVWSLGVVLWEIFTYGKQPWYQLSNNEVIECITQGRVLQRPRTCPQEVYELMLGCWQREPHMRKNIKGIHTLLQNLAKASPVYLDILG
Chain of Aurora kinase B (Homo sapiens) (Q96GD4 whole entry): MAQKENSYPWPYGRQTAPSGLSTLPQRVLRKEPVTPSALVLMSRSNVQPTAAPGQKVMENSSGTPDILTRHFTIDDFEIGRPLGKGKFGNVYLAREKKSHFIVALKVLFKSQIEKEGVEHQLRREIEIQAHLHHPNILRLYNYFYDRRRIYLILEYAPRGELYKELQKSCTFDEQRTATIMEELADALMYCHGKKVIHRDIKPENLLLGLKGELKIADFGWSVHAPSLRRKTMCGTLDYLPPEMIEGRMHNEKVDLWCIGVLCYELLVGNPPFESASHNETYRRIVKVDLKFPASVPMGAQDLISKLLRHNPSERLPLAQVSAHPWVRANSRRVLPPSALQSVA
Chain of NT-3 growth factor receptor (Homo sapiens) (Q16288 32-839 limits assumed): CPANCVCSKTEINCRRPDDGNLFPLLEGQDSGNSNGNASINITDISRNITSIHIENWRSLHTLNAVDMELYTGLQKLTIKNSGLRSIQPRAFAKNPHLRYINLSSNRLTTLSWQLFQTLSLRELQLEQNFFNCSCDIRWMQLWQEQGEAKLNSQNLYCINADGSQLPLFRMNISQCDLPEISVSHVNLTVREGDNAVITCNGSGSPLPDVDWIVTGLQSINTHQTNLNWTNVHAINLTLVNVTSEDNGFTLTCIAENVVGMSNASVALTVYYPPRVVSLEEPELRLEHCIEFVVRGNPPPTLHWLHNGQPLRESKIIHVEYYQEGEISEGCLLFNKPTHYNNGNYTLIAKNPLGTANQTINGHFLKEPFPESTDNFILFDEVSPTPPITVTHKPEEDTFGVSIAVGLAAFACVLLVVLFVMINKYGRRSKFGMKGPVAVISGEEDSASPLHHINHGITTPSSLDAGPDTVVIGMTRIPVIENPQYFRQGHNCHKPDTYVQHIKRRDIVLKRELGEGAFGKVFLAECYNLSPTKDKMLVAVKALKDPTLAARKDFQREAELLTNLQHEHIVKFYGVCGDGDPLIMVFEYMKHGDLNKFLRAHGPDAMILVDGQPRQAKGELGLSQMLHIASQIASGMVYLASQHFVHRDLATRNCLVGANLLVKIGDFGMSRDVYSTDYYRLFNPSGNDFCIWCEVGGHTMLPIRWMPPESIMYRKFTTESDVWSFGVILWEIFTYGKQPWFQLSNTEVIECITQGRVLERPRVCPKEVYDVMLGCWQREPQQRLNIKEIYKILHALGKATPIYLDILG

With `Fc1cccc(COc2ccc(Nc3ncnc4sc(-c5ccco5)cc34)cc2Cl)c1`, the inhibition was 0.66% in assay [1]; 3.36% in assay [2]; 3.82% in assay [3]; 3.74% in assay [4]; 3.88% in assay [5]; -1.45% in [6]. In addition, the inhibition in assay [7] is 3.65%; in assay [8], -2.62%; in assay [9], 6.39%; in assay [10], 2.5%; in [11], 3.83%; in assay [12], 3.38%. The inhibition in [13] was determined as 6.89%; in assay [14], 5.96%; in assay [15], 7.59%; in [16] it was 9.25%; in assay [17], 15%; in [18], 1.99%. The figures for the inhibition in assay [19] and in assay [20] were 3.87% and 3.43%, respectively.
As to `COc1ccc2[nH]c3c4[nH]c5ccc(OC)cc5c4c4c(c3c2c1)C(=O)NC4=O`, the inhibition in [1] was found to be 16.6%; in [2], 7.79%; in assay [3], 33.9%; in assay [4] it was 8.83%; in assay [5] it was 41.5%; in assay [6], 2.51%. For the same compound, the inhibition in assay [7] is 14.6%; in assay [8], -2.11%; in assay [9] it was 34.6%; in assay [10], 7.28%; in assay [11], 68.8%; in assay [12], 20.7%. Also, the inhibition was found to be 66.9% in [13]; 12.4% in assay [14]; 86.8% in assay [15]; 9.72% in [16]; 40.2% in [17]; 2.06% in assay [18]. The inhibition in [19] was 12.1%; in assay [20], 84.6%.
As to `CN1CCC(n2cnc(-c3ccc(F)cc3)c2-c2ccnc(N)n2)CC1`, the inhibition amounted to 3.59% in assay [1]; 0.4% in assay [2]; 6.74% in assay [3]; 3.47% in assay [4]; 8.74% in [5]; 2.63% in [6]. The inhibition in assay [7] was 6.31%; in assay [8] it was -2.21%; in assay [9], -7.5%; in assay [10], 4.64%; in assay [11] it was 7.96%; in assay [12], 1.08%. The inhibition in assay [13] stood at 7.37%; in [14], 1.63%; in assay [15], 1.25%; in [16], 3.39%; in [17], 5.28%; in [18] it was 0.79%. Further, the values for the inhibition in assay [19] and in [20] were 5.37% and 2.95%, respectively.
With `Nc1ncc(-c2cccc(S(N)(=O)=O)c2)c2scc(-c3ccc(F)c(Cl)c3)c12`, the inhibition in assay [1] was 2.2%; in assay [2], 2.61%; in assay [3], 3.28%; in [4], 1.75%; in assay [5], 1.1%; in assay [6], 82%. In addition, the inhibition is 91.6% in assay [7]; -1.25% in assay [8]; 14.3% in [9]; 3.16% in assay [10]; 5.8% in assay [11]; 2.25% in assay [12]. The inhibition in assay [13] turned out to be 14.7%; in assay [14], 4.24%; in assay [15] it was 24.6%; in assay [16], 8.9%; in assay [17], 24.7%; in assay [18], 6.47%. Moreover, the inhibition in assay [19] was 31.4%; in assay [20] it was 78.5%.
